Measurements from PubChem BioAssay AID602449 (Sanford-Burnham Center for Chemical Genomics, 2012).
About 5,000 (1.4%) of roughly 360,000 compounds were called active.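 Rule for the calls: active = inhibition of 50% or more, scaled per plate between neutral and stimulator controls; inactive = the rest.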 Many of the other results were omitted from the sample, so actives are more common in it than they were.

test: blockers of Ca2+-induced mitochondrial swelling – biochemical, isolated mouse mitochondria, absorbance, primary screen (AID 602449); conditions: 30 min, at 10 µM, stronger effect = higher value;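 note: 0% = DMSO wells given calcium and 100% = 1 mM EGTA wells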

Question: Which inhibition does the source give for `CC(=O)N(CC1CCCO1)C1(C(=O)NC2CCCC2)CCCCC1` (configuration not stated) here?
Answer: 1.8% (inactive)

Question: With `Cc1ccc(OCCNC(=O)CNC(=O)c2ccc(C)c(C)c2)cc1` as the compound, how does the inhibition read?
Answer: -0.6% (inactive)

Question: With `Cc1ccc(S(=O)(=O)N2CCOCC2)cc1NC(=O)COC(=O)c1cnccn1` as the compound, how does the inhibition read?
Answer: -1% (inactive)

Question: Which inhibition does the source give for `O=C(/C=C/c1ccc(Cl)cc1)Nc1ccc(S(=O)(=O)Nc2ncccn2)cc1` here?
Answer: -0.3% (inactive)

Question: Which inhibition does the source give for `COc1cc(C)c(Cl)cc1S(=O)(=O)n1ccnc1` here?
Answer: 0.5% (inactive)

Question: With `CCOC(=O)c1ccc(NC(=O)CS(=O)(=O)c2cn(CC)c3ccccc23)cc1` as the compound, how does the inhibition read?
Answer: 1% (inactive)

Question: For `COc1ccc(NC(=O)Nc2ccc3nsnc3c2)cc1`, which inhibition is on record?
Answer: 87.9% (active)

Question: For `CN(N)c1nc(N2CCCC2)nc(N2CCCC2)n1`, which inhibition is on record?
Answer: 1.8% (inactive)

Question: For `COc1cc(C(=O)NNC(=O)CN2C(=O)NC3(CCCC3)C2=O)cc(OC)c1OC`, which inhibition is on record?
Answer: -0.8% (inactive)

Question: With `CCCCc1ccc(NC(=O)NCc2cccnc2)cc1` as the compound, how does the inhibition read?
Answer: -0.3% (inactive)

Question: Which inhibition does the source give for `COc1ccc(C)cc1NC(=S)Nc1ccccc1SC` here?
Answer: 0.6% (inactive)

Question: Which inhibition does the source give for `Cc1ccc(OCC(=O)N2CCN(S(=O)(=O)c3ccc(Cl)s3)CC2)cc1C` here?
Answer: 2.3% (inactive)

Question: With `COc1cc(CNCc2ccc(OC)c3ccccc23)cc(OC)c1OC` as the compound, how does the inhibition read?
Answer: 90.9% (active)

Question: With `CCc1ccc(NC(=O)Nc2ccncc2)cc1` as the compound, how does the inhibition read?
Answer: 63.6% (active)

Question: For `COc1cc(OC)cc(-c2c(-c3cccs3)c3cc(-c4ccc(OC)nc4)ccc3n2C)c1`, which inhibition is on record?
Answer: -0.4% (inactive)

Question: Which inhibition does the source give for `Cc1nc(N2CCOCC2)c2c(C)c(C(=O)Nc3ccc(C(F)(F)F)cc3)sc2n1` here?
Answer: 72.5% (active)

Question: With `O=C(COC(=O)c1ccc[nH]c1=O)Nc1ccc2c(c1)OC(F)(F)O2` as the compound, how does the inhibition read?
Answer: 3% (inactive)

Question: With `CN(Cc1cccnc1)C(=O)c1cc(COc2ccc3ncccc3c2)on1` as the compound, how does the inhibition read?
Answer: 98.2% (active)

Question: Which inhibition does the source give for `CCCC(=O)N1CCC1(C)C(=O)Nc1ccc(-n2cncn2)cc1` (configuration not stated) here?
Answer: -1.3% (inactive)

Question: For `Cc1nn(Cc2ccccc2)c2c1C(c1ccccc1)C(C#N)=C(N)O2` (configuration not stated), which inhibition is on record?
Answer: 81.3% (active)

Question: For `O=C(O)c1cc2c(cc1NC(=O)c1c(F)cccc1Cl)OCCCO2`, which inhibition is on record?
Answer: -1.5% (inactive)

Question: Which inhibition does the source give for `O=C(CN1CCN(c2ccccc2O)CC1)NC(=O)NCc1ccccc1` here?
Answer: 1.2% (inactive)

Question: For `Cc1nnc(SCC(=O)N2CCOCC2)[nH]c1=O`, which inhibition is on record?
Answer: 26.4% (inactive)

Question: For `CN(C)C(=O)N=NC(=O)N(C)C`, which inhibition is on record?
Answer: 4.3% (inactive)

Question: Which inhibition does the source give for `CCC(C)NC(=O)N[C@@H](CCSC)C(=O)O` (some centres not stated) here?
Answer: -0.7% (inactive)

Question: With `CCn1c(NC(=O)c2ccccc2)c(-c2cccs2)c(=O)c2ccccc21` as the compound, how does the inhibition read?
Answer: 1.4% (inactive)

Question: With `Cc1cc(S(=O)(=O)N2CCOCC2)ccc1OCC(=O)Nc1cccc(C(F)(F)F)c1` as the compound, how does the inhibition read?
Answer: -0.9% (inactive)

Question: Which inhibition does the source give for `CCn1c(CNC(=O)c2cc(OC)c(OC)c(OC)c2)cc2cc(C)ccc21` here?
Answer: 68.8% (active)

Question: Which inhibition does the source give for `CC1CCC(NC(=O)CN(C)S(=O)(=O)c2ccc3c(c2)c(=O)n(C)c(=O)n3C)CC1` (configuration not stated) here?
Answer: -2.1% (inactive)

Question: With `CSCCC(NC(=O)c1ccc(=O)n(C)n1)c1nc2ccccc2[nH]1` (configuration not stated) as the compound, how does the inhibition read?
Answer: -0.7% (inactive)

Question: For `COc1cc(OC)cc(C(=O)NCC(=O)OCc2csc(-c3ccccc3)n2)c1`, which inhibition is on record?
Answer: -4.3% (inactive)

Question: Which inhibition does the source give for `O=C(c1ccc(N2CCOCC2)c([N+](=O)[O-])c1)N1CCN(c2ccccc2F)CC1` here?
Answer: 0% (inactive)

Question: With `CC(=O)NC(CC(=O)Nc1ccc(S(=O)(=O)N2CCOCC2)cc1)c1ccccc1` (configuration not stated) as the compound, how does the inhibition read?
Answer: -1.9% (inactive)

Question: For `O=C(O)c1cc(S(=O)(=O)NC2CCCc3ccccc32)ccc1O` (configuration not stated), which inhibition is on record?
Answer: 0.3% (inactive)

Question: Which inhibition does the source give for `C=C(C)c1cccc(C(C)(C)NC(=O)NCCN(CC)CC)c1` here?
Answer: 1.1% (inactive)

Question: With `CC(C)CC(=O)Nc1ccc(Cc2ccncc2)cc1` as the compound, how does the inhibition read?
Answer: 1.5% (inactive)

Question: For `C=CCSc1nsc(NC(=O)Nc2cccc(C(C)=O)c2)n1`, which inhibition is on record?
Answer: 97.4% (active)

Question: For `Cc1ccc(S(=O)(=O)N(C)C)cc1NC(=O)COC(=O)/C=C/c1cccs1`, which inhibition is on record?
Answer: -1.3% (inactive)

Question: With `COC(=O)c1noc(C)c1-c1ccnn1C(=O)c1ccc(Cl)cc1` as the compound, how does the inhibition read?
Answer: 5% (inactive)

Question: With `COc1cccc(CNc2nc(NCc3cccs3)nc3ccsc23)c1` as the compound, how does the inhibition read?
Answer: 77.8% (active)

Question: Which inhibition does the source give for `Cc1cc(C(=O)CSc2nc(N)cc(=O)[nH]2)c(C)n1-c1cccc(F)c1` here?
Answer: 63.2% (active)

Question: Which inhibition does the source give for `CCOC(=O)c1sc(NC(=O)CSc2nc(C)cc(C(F)(F)F)n2)c(C#N)c1C` here?
Answer: 13.1% (inactive)

Question: For `CC(Nc1ccc([N+](=O)[O-])cc1[N+](=O)[O-])c1ccccc1` (configuration not stated), which inhibition is on record?
Answer: 1% (inactive)

Question: With `CCO[C@H]1OC(C(=O)O)=C[C@@H](C2CCCCC2)[C@@H]1CCCO` as the compound, how does the inhibition read?
Answer: -1.5% (inactive)

Question: With `Cc1nc2nc(SCC(=O)c3ccccc3)[nH]c2cc1Br` as the compound, how does the inhibition read?
Answer: 9.9% (inactive)

Question: With `COCCCn1c(=O)/c(=C/c2ccccc2OC(C)C)s/c1=C(\C#N)C(=O)Nc1ccc(C(=O)O)cc1` as the compound, how does the inhibition read?
Answer: 0.6% (inactive)

Question: For `CCC(C(=O)OC)n1cnc2scc(-c3ccc(C)cc3)c2c1=O` (configuration not stated), which inhibition is on record?
Answer: 0.8% (inactive)

Question: For `O=C(Cc1c(F)cccc1Cl)Nc1ncc([N+](=O)[O-])s1`, which inhibition is on record?
Answer: 61.9% (active)

Question: With `CCC1C=C(c2ccccc2)C=CN=C1N(CC)CC` (configuration not stated) as the compound, how does the inhibition read?
Answer: -0.1% (inactive)

Question: With `CCOc1ccc(OCC)c(NC(=O)CN(C)S(=O)(=O)c2cccc3nsnc23)c1` as the compound, how does the inhibition read?
Answer: -0.3% (inactive)

Question: For `Cc1cc2cc3n(c2nn1)N=C(Cl)CC3`, which inhibition is on record?
Answer: 0.9% (inactive)

Question: With `CCOC(=O)Cn1c2c(c(-c3ccccc3OC)cc1=O)CCCC2` as the compound, how does the inhibition read?
Answer: -1.1% (inactive)

Question: Which inhibition does the source give for `CSCCC(NC(=O)COc1ccccc1)C(=O)OCC(=O)c1cc2ccccc2o1` (configuration not stated) here?
Answer: 0% (inactive)

Question: For `COc1ccc(NC(=O)c2sc(=O)n(Cc3ccc(S(=O)(=O)N(C)C)cc3)c2C)cc1`, which inhibition is on record?
Answer: -1.7% (inactive)

Question: For `CC(C(=O)Nc1ccc(O)c(C(=O)O)c1)N1C(=O)/C(=C/c2cccs2)SC1=S` (configuration not stated), which inhibition is on record?
Answer: -1.2% (inactive)

Question: For `CN(C)CCN=c1cc(-c2ccccc2)oc2ccc(Cl)cc12`, which inhibition is on record?
Answer: 3% (inactive)

Question: For `COc1ccc(C(O)c2nc(-c3ccc4c(c3)OCO4)cs2)cc1` (configuration not stated), which inhibition is on record?
Answer: 2.5% (inactive)

Question: Which inhibition does the source give for `CCc1ccc(Nc2n[n+](-c3ccccc3)c(-c3cccc(Cl)c3Cl)s2)cc1` here?
Answer: 57.1% (active)

Question: For `CCN(CC)S(=O)(=O)c1ccc(N(C)Cc2cccc(OC)c2OC)nc1`, which inhibition is on record?
Answer: 3.9% (inactive)

Question: Which inhibition does the source give for `CSc1sc(C(=O)NNC(=O)c2ccc(Cl)cc2)c2c1C=CCC2` here?
Answer: 3% (inactive)

Question: Which inhibition does the source give for `COC(=O)c1ccc(Sc2ccc(F)cc2)c(N)c1` here?
Answer: -3% (inactive)

Question: With `CS(=O)(=O)N(CC(=O)N1CCOCC1)c1cccc(Cl)c1Cl` as the compound, how does the inhibition read?
Answer: -0.3% (inactive)
